# Measured values as given in article PMC12864922, “TDP-43 directly inhibits mRNA accumulation in neurites through modulation of mRNA stability”.
# In all, about 9,900 sequences were measured (“r (bound/input frequency ratio)”: median about 0.7, highest 2% from about 6.5 on). The sample holds the highest values, similar sequences and a random draw of the others, so the mix is not that of the screen.
# B1: ENSMUSG00000031028.145|Tub (ssRNA)
# RNA: GGGAGUUCUACAGUCCGACGAUCGCUUCGAUAUCCGCAUGCUAACAGGAUCUAGGUCACCAUUCAAGUAAUGGUAUGCUUCAGGAAGAAUGUCCUCUCUGGGAAGACUCAGCUCCCAUUAUUGCCAGCAUGCCAUGAUCAGUGAGGGCUGUGUGCCAUGCUUAGGGGGAUGGCGCAGGGUGAGGGGAGCAGAGGAUAUUUUAGGGCCACAAGAGCUCAGAGGUAGCGGACCUCUGUGUGGUUCACCAACAGCAAUGCUGAUCCCUGAGUAUAGGGCACAUGUCUCUUGGUUACCUCACUGGUUCUCUUGCGGUCGCACUAGUGUGGAAUUCUCGGGUGUCAAGG
# B2: ENSMUSG00000061578.1426|Ksr2 (ssRNA)
# RNA: GGGAGUUCUACAGUCCGACGAUCGCUUCGAUAUCCGCAUGCUACUCUUCCUUUUCCUUUUUAGAUCUGUCUUGCUCUCUGUCUCUCUCACUCAUUGCCAACAUGUUGCUGGGAAAGAAUAUUUGAUUUAGAUGCCAAUCAGGAAGGCAAGUAGGAUGGAUGGAUGAGUGAGUGGAUAGGUAGGUAUAUAAAUGGAUGGAUGGGUGAUGGAUGGGUAAAUGAAUGGAUAGGUAUGUGAAUGAAUGGAUGAUGGAUGAAUGGAUGGGUAGGUGGGUAGAUAGGUAUAUGAAUGAAUGGAUGAAUGCUCUUGCGGUCGCACUAGUGUGGAAUUCUCGGGUGUCAAGG
# B3: ENSMUSG00000043670.185|Diras1|17:21;114:118;148:152;162:171;177:184;217:221;250:260 (ssRNA)
# RNA: GGGAGUUCUACAGUCCGACGAUCGCUUCGAUAUCCGCAUGCUAGCCUCUUUGCUGGUCAACACAACUCUGGAGACUGUCCCCCAUGUCUGCCCUGAGUUACGGAGCCCCUGUGGUAUCUGCGAGACUGUCCAGGAGACUUGAGUGGCUCCUGGGCCACACACCCACCCAGAUGAGGGUGACUUAGAAUUCACACAUUAUGUGCCACACACACACGAUGGCACACACACUGUCUUGGGAUGGGGUGUUCUUGCACCACUUACACAUCUUAGUGAGACCACAGUGUAAGUGGCCCACACACACACCUCUUGCGGUCGCACUAGUGUGGAAUUCUCGGGUGUCAAGG
# B4: ENSMUSG00000029028.10|Lrrc47 (ssRNA)
# RNA: GGGAGUUCUACAGUCCGACGAUCGCUUCGAUAUCCGCAUGCUAGACGGACCUGAUCACCCUCCCUCCCCACGUGACUGUGGUCCGCUGACAGGCUCCUGUAGGUGUGGGUGUGCUGUAGGUGUCUGUGUGGGUGUGGGUGUGCUGUAGGUGUCUGUGUGGGUGUGGGUGUGCUAUAGGUAUCUGUGGGUGUGCUGUAGGUGUCUGUGUGGGUGUGCUGUAGGUGUCUGUGUAGGUGUGGGUGUGCUGUAGGUGUCUGUGUGGGUGUGCUAGGUGUCUGUAUAGGUGUGGGUGUGCUGUAGAUGCUCUUGCGGUCGCACUAGUGUGGAAUUCUCGGGUGUCAAGG
# B5: ENSMUSG00000029028.6|Lrrc47 (ssRNA)
# RNA: GGGAGUUCUACAGUCCGACGAUCGCUUCGAUAUCCGCAUGCUACUUGAAGGUGGUGUACCCAUCCAAGACGGACCUGAUCACCCUCCCUCCCCACGUGACUGUGGUCCGCUGACAGGCUCCUGUAGGUGUGGGUGUGCUGUAGGUGUCUGUGUGGGUGUGGGUGUGCUGUAGGUGUCUGUGUGGGUGUGGGUGUGCUAUAGGUAUCUGUGGGUGUGCUGUAGGUGUCUGUGUGGGUGUGCUGUAGGUGUCUGUGUAGGUGUGGGUGUGCUGUAGGUGUCUGUGUGGGUGUGCUAGGUGUCUGUCUCUUGCGGUCGCACUAGUGUGGAAUUCUCGGGUGUCAAGG
# B6: ENSMUSG00000029028.10|Lrrc47|60:64;66:70;82:87;89:93;95:99;111:116;118:122;124:128;145:149;161:166;168:172;184:188;191:195;197:201;213:218;220:224;241:245;247:2 … (ssRNA)
# RNA: GGGAGUUCUACAGUCCGACGAUCGCUUCGAUAUCCGCAUGCUAGACGGACCUGAUCACCCUCCCUCCCCACGUGACUGUGGUCCGCUGACAGGCUCCUGUAGCACACGCACACCUGUAGGUGUCACACACGCACACGCACACCUGUAGGUGUCACACACGCACACGCACACCUAUAGGUAUCUGUGGCACACCUGUAGGUGUCACACACGCACACCUGUAGGUGUCACACAAGCACACGCACACCUGUAGGUGUCACACACGCACACCUAGGUGUCUGUAUAGCACACGCACACCUGUAGAUGCUCUUGCGGUCGCACUAGUGUGGAAUUCUCGGGUGUCAAGG
# B7: ENSMUSG00000029028.9|Lrrc47 (ssRNA)
# RNA: GGGAGUUCUACAGUCCGACGAUCGCUUCGAUAUCCGCAUGCUAAUCCAAGACGGACCUGAUCACCCUCCCUCCCCACGUGACUGUGGUCCGCUGACAGGCUCCUGUAGGUGUGGGUGUGCUGUAGGUGUCUGUGUGGGUGUGGGUGUGCUGUAGGUGUCUGUGUGGGUGUGGGUGUGCUAUAGGUAUCUGUGGGUGUGCUGUAGGUGUCUGUGUGGGUGUGCUGUAGGUGUCUGUGUAGGUGUGGGUGUGCUGUAGGUGUCUGUGUGGGUGUGCUAGGUGUCUGUAUAGGUGUGGGUGUGCUGCUCUUGCGGUCGCACUAGUGUGGAAUUCUCGGGUGUCAAGG
# B8: ENSMUSG00000029028.7|Lrrc47 (ssRNA)
# RNA: GGGAGUUCUACAGUCCGACGAUCGCUUCGAUAUCCGCAUGCUAGGUGGUGUACCCAUCCAAGACGGACCUGAUCACCCUCCCUCCCCACGUGACUGUGGUCCGCUGACAGGCUCCUGUAGGUGUGGGUGUGCUGUAGGUGUCUGUGUGGGUGUGGGUGUGCUGUAGGUGUCUGUGUGGGUGUGGGUGUGCUAUAGGUAUCUGUGGGUGUGCUGUAGGUGUCUGUGUGGGUGUGCUGUAGGUGUCUGUGUAGGUGUGGGUGUGCUGUAGGUGUCUGUGUGGGUGUGCUAGGUGUCUGUAUAGGUCUCUUGCGGUCGCACUAGUGUGGAAUUCUCGGGUGUCAAGG
# B9: ENSMUSG00000029028.8|Lrrc47 (ssRNA)
# RNA: GGGAGUUCUACAGUCCGACGAUCGCUUCGAUAUCCGCAUGCUAGUACCCAUCCAAGACGGACCUGAUCACCCUCCCUCCCCACGUGACUGUGGUCCGCUGACAGGCUCCUGUAGGUGUGGGUGUGCUGUAGGUGUCUGUGUGGGUGUGGGUGUGCUGUAGGUGUCUGUGUGGGUGUGGGUGUGCUAUAGGUAUCUGUGGGUGUGCUGUAGGUGUCUGUGUGGGUGUGCUGUAGGUGUCUGUGUAGGUGUGGGUGUGCUGUAGGUGUCUGUGUGGGUGUGCUAGGUGUCUGUAUAGGUGUGGGUCUCUUGCGGUCGCACUAGUGUGGAAUUCUCGGGUGUCAAGG
# Target: TDP-43 (Homo sapiens, UniProt Q13148 1-414)
# Assay: RNA Bind-n-Seq with designed 260-mer pool; 25 mM Tris-HCl, 150 mM KCl, 3 mM MgCl2, BSA (printed 500 mg/mL), 20 units/mL SUPERase IN; pH not stated; 500 nM RNA pool, 1 h, 4 C; TDP-43 5, 50, 500 nM; high values mean tight binding
# Conditions: protein: recombinant; tags: SBP (GST cleaved off with PreScission; pGEX-GST-SBP)
# Summary of the method: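 Streptavidin beads captured recombinant SBP-tagged TDP-43 at 5, 50 or 500 nM, and the beads were incubated for 1 h at 4 °C with 500 nM of an in vitro-transcribed pool of 260-nt 3′ UTR oligos in 25 mM Tris-HCl, 150 mM KCl, 3 mM MgCl2, BSA and SUPERase IN. After washing, bound RNA was eluted with biotin, reverse transcribed, PCR-amplified and sequenced. Binding is reported as R, the mapped-read-normalized abundance of each oligo in the bound sample divided by its abundance in the input. Two independent protein batches served as duplicates.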
# Chain of TDP-43 (Q13148 whole entry): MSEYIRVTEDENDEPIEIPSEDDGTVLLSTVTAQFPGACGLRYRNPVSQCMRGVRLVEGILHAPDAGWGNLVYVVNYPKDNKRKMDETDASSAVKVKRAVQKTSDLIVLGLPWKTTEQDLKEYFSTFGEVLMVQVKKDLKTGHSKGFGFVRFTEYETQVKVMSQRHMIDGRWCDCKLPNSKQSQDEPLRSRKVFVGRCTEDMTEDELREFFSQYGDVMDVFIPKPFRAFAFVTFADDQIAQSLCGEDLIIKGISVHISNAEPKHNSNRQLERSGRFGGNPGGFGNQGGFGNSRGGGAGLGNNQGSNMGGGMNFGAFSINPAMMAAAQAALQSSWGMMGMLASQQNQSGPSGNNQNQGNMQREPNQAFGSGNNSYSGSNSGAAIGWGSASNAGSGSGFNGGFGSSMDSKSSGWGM
row,Binder,binding signal
1,B1,0.682 R (bound/input frequency ratio)
2,B2,4.09 R (bound/input frequency ratio)
3,B3,0.956 R (bound/input frequency ratio)
4,B4,6.52 R (bound/input frequency ratio)
5,B5,5.29 R (bound/input frequency ratio)
6,B6,1.07 R (bound/input frequency ratio)
7,B7,6.63 R (bound/input frequency ratio)
8,B8,5.82 R (bound/input frequency ratio)
9,B9,5.96 R (bound/input frequency ratio)
